Assay outcomes deposited in PubChem by National Center for Advancing Translational Sciences (NCATS).
This excerpt belongs to a sample that is enriched for hits.
Cycloheximide cs – counter-screen hit for Shiga toxin inhibitors, cycloheximide. 300,000 compounds, 12% hits. cell reporter, cycloheximide protein synthesis inhibition counterscreen. max response, %; in the data active = max response mostly above about 13%, no sharp cut-off; inactive = mostly below about 14%; also: read at 38.3 µM for the half of the compounds with a filed dose; 0% is about no effect
Shiga inhibitor – inhibitors of Shiga toxin in Vero cells. Vero cells, Shiga toxin protein synthesis inhibition reporter. inhibition, % at 38.7 µM. 290,000 compounds, 9.2% hits; in the data active = inhibition mostly above about 28%, no sharp cut-off; inactive = mostly below about 43%; also: 0% is about no effect
Marburg entry inh – blocks Marburg virus binding to or entry into cells | AID 540276 | Potency, µM (series often up to 37.8 µM), without a hit: at the top dose activity change, negative = inhibition, most hits filed as inhibitors | 300,000 compounds, 1.8% hits | Marburg virus pseudotyped entry inhibition, cell reporter; calls by dose curve; tested in HEK293 cells; also: potency is read from the fitted curve at half-maximal effect; % is scaled to controls: 0 for no effect and ±100 for the full control effect
AMA1-RON2 inh – disrupts binding of P. falciparum AMA1 to RON2 | AlphaScreen AMA1-biotinylated RON2 peptide binding | Potency, µM (titrated, usually from 58.2 µM), inactives show top-dose activity change, negative = inhibition, most hits filed as inhibitors | 360,000 compounds, 0.2% hits; active = well fitted inhibition curve with a large enough effect; inconclusive = small, poorly fitted or top-dose-only effect; inactive = no such curve, though single readings can be large or run the other way;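 also: potency is read from the fitted curve at half-maximal effect; 0% = vehicle wells and -100% = peptide control; nearly all actives have a fitted effect of over 45% in size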
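AMA1 (3D7) with his tag at 25 nM final met compounds first, then biotinylated RON2 peptide at 25 nM; detection used donor plus acceptor beads, 10 µg/mL apiece, read by AlphaScreen after 30 min at room temperature.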
LASV entry inh – blocks Lassa virus binding to or entry into cells; Lassa virus pseudotype entry inhibition, cell reporter; Potency, µM (doses to about 37.9 µM), for the others: top-dose activity change, negative = inhibition, most hits filed as inhibitors; 300,000 compounds, 1.2% hits; calls by dose curve; tested in HEK293 cells; also: potency is read from the fitted curve at half-maximal effect; % is scaled to controls: 0 for no effect and ±100 for the full control effect; nearly all actives have a fitted effect of over 50% in size
Active calls of the source: *; u = inconclusive; x = no result shown; [ ] = another dose, or the depositor's remark.

SMILES	Cycloheximide cs	Shiga inhibitor	Marburg entry inh	AMA1-RON2 inh	LASV entry inh
CN(C)c1ccc(-c2csc(C(C)(O)c3cccc(F)c3)n2)cc1 (stereo unspecified)	x	x	x	16µM*	x
COC(=O)/C(=N/Nc1cccc(C)c1)N1CCCc2ccccc21	19*	43	21%	5%	1%
COc1ccc(/C=N/Nc2nonc2N)cc1OC	8	3	26%[46.1 µM]	0%	8%
Cc1cccc(OCCCn2c(CCNC(=O)C3CCCCC3)nc3ccccc32)c1	10	48	u	x	-7%[46.1 µM]
O=C(CC1C(=O)NCCN1C/C=C/c1ccccc1)NCCc1ccncc1 (stereo unspecified)	-2	-1	9%[46.1 µM]	10%	-7%[46.1 µM]
COc1ccc(C(=O)Nn2c(SCC(=O)NCc3ccccc3)nc3ccccc3c2=O)cc1	51*	44	u	-9%	u
Cc1cccc(N2CCN(C(=O)c3sc4nc5n(c(=O)c4c3C)CCC5)CC2C)c1 (stereo unspecified)	x	x	x	x	6%[46.1 µM]
Cc1ccccc1NC(=O)c1ccc2ccccc2c1	30*	92*	-16%	-4%	u
O=C(NNC(=S)Nc1ccccc1)c1ccc2ncccc2c1	37*	56*	3%[46.1 µM]	31%	4%
COC(=O)C(=C/C(C)=C/c1cccnc1)C(=O)OC	-5	-7	u	-6%	-18%[46.1 µM]
CCCCNc1nc2ccccc2[nH]1	22*	34	-15%	-1%	10%
O[C@@H]1COC(Nc2ccc(N=Nc3ccccc3)cc2)C[C@@H]1O (stereo partly specified)	62*	95*	-28%	-22%	-24%
COc1cccc(/C=C(/C#N)c2nc3ccccc3[nH]2)c1OC(C)C(=O)O (stereo unspecified)	26*	58*	x	-7%	x
COc1ccccc1NCCC(=O)O	-1	5	x	-14%	x
O=C(N/N=C/C(c1ccccc1)c1ccccc1)c1ccccc1F	49*	43	u	53%	u
O=C(/C=C/c1cccc([N+](=O)[O-])c1)OCC1CCCO1 (stereo unspecified)	11*	26*	x	-2%	x
CCc1nc(SCc2ccc(OC)cc2)n[nH]1	30*	32*	x	10%	x
CNC(=O)CSCc1c(F)cccc1Cl	-5	-4	4%	-3%	-18%
CCC1C(=O)OC[C@@H]1Cc1cncn1C (stereo partly specified)	x	x	-6%	x	x
CC(=O)n1cc(N(C(=O)CCl)c2ccc(Cl)cc2)c2ccccc21	27*	61*	x	-2%	x
COc1ccccc1N1CCN(C(=O)c2cc(C(C)(C)C)oc2C)CC1	12	-11	10µM*	-4%	-29%[46.1 µM]
Cc1cnc(C(=O)OCC(=O)N2CC(C)CC(C)C2)cn1 (stereo unspecified)	x	x	x	-8%	x
CCc1ccc(N2CC(C(=O)N/N=C/c3cc([N+](=O)[O-])ccc3O)CC2=O)cc1 (stereo unspecified)	8	-8	-3%[46.1 µM]	5%	7.1µM*
COc1ccc(OC)c(S(=O)(=O)NCCc2csc3nc(-c4ccccc4)nn23)c1	x	x	x	x	-22%[46.1 µM]
O=C1CCC(=O)N1OCCCOc1ccc2c(c1)CCC2	10*	0	0%	0%	-5%
SMILES	Cycloheximide cs	Shiga inhibitor	Marburg entry inh	AMA1-RON2 inh	LASV entry inh
Cn1cccc1C(=O)NCc1ccc(Cl)cc1	11	-5	0%[46.1 µM]	-8%	11%
COc1ccc(Cl)cc1C(=O)Nc1ccc2c(c1)OCO2	44*	87*	28%	-2%	9%
COC(=O)c1ccc(NC(=O)C(=O)N2CCN(C(=S)Nc3cccc(OC)c3)CC2)cc1	11	5	5%	13%	1%
CCSc1nncn1/N=C/c1ccc(OC)c(OC)c1	21*	32*	6%[46.1 µM]	16%	-5%
Cc1nn(-c2ccccc2)c(C)c1/C=N/NC(=O)c1cc(C23CC4CC(CC(C4)C2)C3)[nH]n1	-2	-7	u	20%	u
Cc1cc(C)nc(NC(=O)c2ccc(C)c([N+](=O)[O-])c2)n1	2	-9	-26%	9%	1%
CCn1c(C)csc1=NC(=O)c1ccccc1O	56*	107*	u	13%	u
Cc1nn(-c2ccccc2)c(N)c1C(O)(C(F)(F)F)C(F)(F)F	1	13	u	8%	6%
COc1ccccc1Nc1nc(-c2ccc3c(c2)NC(=O)CO3)cs1	20*	48	x	5%	x
Oc1[nH]c2ccccc2c1C=Nc1ccc2c(c1)OCO2	65*	68*	u	-15%	u
Cc1cc(Nc2ccccc2)n(-c2cccc(Cl)c2)n1	4	7	-13%	2%	18%
COc1cc(-c2cc(OC)c3c(C)oc(C)c3c(=O)c2)ccc1OC(=O)c1ccccc1C	x	x	u	x	-9%[46.1 µM]
C=CCn1c(NCc2ccc(OC)cc2O)nc2ccccc21	33*	23*	x	-8%	x
CCOc1ncccc1C(=O)N1CCN(c2ccc(C(F)(F)F)cn2)CC1	-2	2	22%[46.1 µM]	0%	-9%
Cn1ccc2c(N3CCCCC3)cc3c(c21)C1CCC3C1 (stereo unspecified)	x	x	x	16µM*	2%[46.1 µM]
O=c1sc2ccccc2n1COc1ccccc1	15	48	0%	42%	28%
Cc1cc(=O)n2nc(N3CCC(C(=O)Nc4ccc(C)c(Cl)c4)CC3)sc2n1	x	x	1%[46.1 µM]	x	1%[46.1 µM]
N#C/C(C(=O)N1CCCCC1)=C1/N=C(NC(=O)c2ccc(F)cc2)c2ccccc21	1	-2	-1%[46.1 µM]	8%	u
NC(=S)N/N=C/C=C/c1ccccc1	10	-3	-3%	23%[2.32 µM]	14%
CC1(C)CSC(=NCCc2ccccc2)N1	14*	54*	28%[46.1 µM]	22%	u
Oc1cccnc1SCc1ccccc1	x	x	x	9%	x
Cc1ccc(S(=O)(=O)CC(=O)c2ccc(C)c([N+](=O)[O-])c2)cc1	7	8	0%	-2%	-21%
C/C(=N\NC(=O)c1ccc2c(c1)OCO2)c1ccc(NC(=O)CCCC(=O)O)cc1	34*	57*	u	23%	-8%[46.1 µM]
COc1ccc(Nc2nc(C(=O)NCc3ccco3)cs2)cc1	14*	44	x	9%	x
CCOc1ccc(N2C(=O)CC(SCCN)C2=O)cc1 (stereo unspecified)	31*	76*	-5%	u	12%
CCc1ccc(C(=O)NCC2COc3ccccc3O2)o1 (stereo unspecified)	23*	57*	u	-4%	0%
CCOc1ccc(/C=N/NC(=O)c2ccc(Cn3cc([N+](=O)[O-])cn3)o2)cc1	23*	51*	12%	27%	u
